Assay outcomes from PubChem.
SENP7 block: blocks the human protease SENP7. inhibition, % at 5 µM. recombinant SENP7, Z-RLRGG-aminoluciferin luminescence, 40 min. actives 1.5% (n = 330,000);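 active = inhibition above about 50% at the single test dose, limit read from the data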;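 note: plate controls were DMSO with enzyme for no effect and no enzyme buffer wells for full effect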
Target sequence (Q9BQF6 706-1050 limits assumed): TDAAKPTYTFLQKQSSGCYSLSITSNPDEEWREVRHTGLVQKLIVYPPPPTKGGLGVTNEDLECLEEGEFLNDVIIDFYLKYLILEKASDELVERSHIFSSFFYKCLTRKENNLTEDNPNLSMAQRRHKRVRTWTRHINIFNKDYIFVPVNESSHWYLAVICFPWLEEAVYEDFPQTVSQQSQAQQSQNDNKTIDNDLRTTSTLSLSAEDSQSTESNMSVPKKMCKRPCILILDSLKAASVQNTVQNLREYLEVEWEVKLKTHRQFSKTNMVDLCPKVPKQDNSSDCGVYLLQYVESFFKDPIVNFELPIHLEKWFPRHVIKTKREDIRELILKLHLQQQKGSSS
PPC-1+TRAIL kill: PPC-1 cancer cell killing with TRAIL present; actives 0.41% (n = 220,000); PPC-1 cells + TRAIL, ATPLite viability luminescence; cell killing (% activity), % at 4 µM or 5 µM; AID 1443;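 active = cell killing above 50% in the first pass at 4 µM, then a duplicate retest at 5 µM averaging 50% or more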;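 note: plate controls were cells with TRAIL plus DMSO for no effect and medium-only wells lacking cells for full effect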
SENP8 block-1: inhibitors of human SENP8 protease | AID 2540 | Q96LD8 | inhibition, % at 10 µM | actives 1.2% (n = 330,000) | purified SENP8, Z-RLRGG-aminoluciferin cleavage, luminescence; in the data active = inhibition above about 50%
Target sequence (Q96LD8 whole entry, looked up): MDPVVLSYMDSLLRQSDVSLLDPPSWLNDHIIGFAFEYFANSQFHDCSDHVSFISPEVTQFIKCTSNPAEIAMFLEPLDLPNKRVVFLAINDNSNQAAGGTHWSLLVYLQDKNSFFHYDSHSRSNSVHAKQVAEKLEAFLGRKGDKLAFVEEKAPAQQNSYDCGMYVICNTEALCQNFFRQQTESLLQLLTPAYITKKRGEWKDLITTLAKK
SENP6 inh: SENP6 protease inhibition; Q9GZR1; Recombinant SENP6 catalytic domain, aminoluciferin luminescence; inhibition, % at 10 µM; actives 1.8% (n = 330,000); AID 2599;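 active = inhibition above about 50% at the single tested dose, limit read from the data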;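 note: plate controls were DMSO wells with enzyme for no effect and DMSO wells lacking enzyme for full effect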
SENP8 block-2: blocks human SENP8 cleavage of Nedd8 substrate; recombinant SENP8, Nedd8 substrate fluorescence; AID 602440; actives 0.64% (n = 360,000); Q96LD8; inhibition, % at 20 µM; in the data active = inhibition mostly above about 40%, no sharp cut-off; inactive = mostly below about 27%
C8 TRAIL sens: sensitizes caspase-8 expressing cells to TRAIL | NB7+C8 cells + TRAIL, ATPlite viability luminescence | inhibition (viability loss, TRAIL sensitization), % at 10 µM | actives 1% (n = 360,000) | AID 624354;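 active = compounds causing at least 50% loss of cell viability in the single-dose screen, relative to plate controls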
Numbers without * were called inactive; nt = no result given. Rows were chosen to be rich in hits. Some 3% of all compounds tested hit in one or more screens of this group.

SMILES | SENP7 block | PPC-1+TRAIL kill | SENP8 block-1 | SENP6 inh | SENP8 block-2 | C8 TRAIL sens
C/C(CC(=O)Nc1cc(Cl)ccc1Cl)=N\NC(=O)c1ccccc1Br | 7 | 7 | -4 | 12 | 9 | -15
N#CCc1nn2c(-c3ccccc3)ccnc2c1C#N | -9 | nt | -8 | 0 | -321 | -12
Cc1ccc(-c2nn3cnnc3c3ccccc23)cc1 | -5 | 18 | -4 | -6 | 4 | -8
COc1ccc(NS(=O)(=O)c2ccc3c(c2)NC(=O)CO3)c(OC)c1 | 1 | nt | -4 | 5 | 10 | 4
CCC(=O)Nc1ccc2c(c1)C(=O)c1ccccc1C2=O | 38 | 16 | 8 | 16 | 18 | 25
COc1ccc(-c2ccc(-c3nnn(CC(=O)N4CCOCC4)n3)cc2)cc1 | 22 | 0 | -18 | -11 | -18 | 52*
N#Cc1c(-c2ccccc2)nc(SCc2cccc(Cl)c2)[nH]c1=O | -3 | nt | 9 | 7 | -6 | 10
O=C(O)c1ccc(NC2=C/C(=N/S(=O)(=O)c3cccs3)c3ccccc3C2=O)cc1 | nt | nt | nt | nt | 98* | 55*
Cc1ccccc1Oc1cc(-n2ncc(Cl)c(Cl)c2=O)ncn1 | nt | 18 | nt | nt | 1 | 97*
Cc1c(Cl)c([N+](=O)[O-])nn1CCCC(=O)N1CCN(c2ccccc2)CC1 | -4 | 6 | -8 | -8 | 20 | 0
O=C1Cc2c(-c3ccccc3)cc(-c3cccc(Cl)c3)nc2-c2ccccc2N1 | nt | nt | nt | nt | -5 | 64*
COc1cc(CNCc2c[nH]c3ccccc23)cc(OC)c1 | -8 | 10 | 0 | 17 | 27 | -16
CCCCCCCCCCCCCCCC[N+](C)(C)Cc1ccc(F)cc1 | nt | nt | nt | nt | 17 | 54*
O=[N+]([O-])c1ccc(CSc2nc3ccccc3[nH]2)cc1 | 61* | 15 | 34 | 58* | 18 | 20
Cc1ccsc1/C=C/c1ccc2ccccc2n1 | 7 | 27 | 27 | 48 | -22 | 56*
O=C(NC1=NCCS1)c1ccc(OCC2CCCO2)cc1 (configuration not stated) | 5 | 26 | 0 | -5 | 0 | 46
O=C1C=C(c2c(O)ccc3ccccc23)c2ccccc2C1=O | nt | nt | nt | nt | -46 | 86*
CC(C)(C)NC(=O)C(c1ccncc1)n1c(-c2ccc(C(F)(F)F)cc2)nc2ccccc21 (configuration not stated) | nt | nt | nt | nt | -433 | 79*
COC(=O)c1sc(NC(=S)NC(=O)c2cccc(C)c2)nc1C | 3 | 13 | 10 | 37 | 21 | 51*
Cc1nc2nc(-c3ccc(Cl)cc3)cn2nc1C | -6 | 0 | 62* | 69* | -500 | 28
c1cncc(-c2nnc(-c3cccs3)o2)c1 | 0 | 2 | -7 | 8 | -133 | 2
CC(C)n1c2ccccc2c2nnc(SCC(=O)Nc3ccccc3C(=O)O)nc21 | 8 | 3 | 4 | 3 | -11 | -2
Cc1cccn2c(=O)c3cc(C(=O)NCCc4ccccc4)c(=N)n(Cc4ccco4)c3nc12 | 1 | nt | 8 | 7 | -284 | 60*
Cc1cc(C(C)(C)C)cc(C)c1C(=O)O | -6 | -12 | 3 | -3 | 14 | -2
COc1ccc2noc3c2c1C(=O)c1ccccc1-3 | 57* | nt | 80* | 87* | 105* | 4
SMILES | SENP7 block | PPC-1+TRAIL kill | SENP8 block-1 | SENP6 inh | SENP8 block-2 | C8 TRAIL sens
CCOc1cc(-c2noc(-c3cccnc3)n2)ccc1OC | 4 | 40 | -3 | -18 | 4 | -2
CCc1ccc(C(=O)COC(=O)c2ccccc2OC)cc1 | 91* | nt | 82* | 89* | 6 | 14
COc1ccc(C/C(N)=N/OC(=O)c2ccc(Cl)cc2)cc1 | -5 | 7 | -17 | -18 | 12 | 3
CC1=NN(Cc2ccccc2)C(=O)/C1=C\c1ccc(N(C)C)cc1 | 8 | 12 | 7 | 1 | 40* | 15
COc1ccc(-n2c(C)cc(C3=NNC(=NC4CC4)SC3)c2C)cc1 | nt | 2 | nt | nt | -12 | 4
COc1ccc(NC(=O)CN(C)C(=O)C(Sc2ccccc2)c2ccccc2)cc1 (configuration not stated) | -6 | nt | 5 | 4 | -1 | 1
O=c1c2ccccc2sc2ccc(Cl)cc12 | 58* | 2 | 19 | 39 | -139 | 9
O=C(NCc1ccccc1Cl)c1ccc2nc([C@@H]3O[C@H](CO)[C@@H](O)[C@H]3O)[nH]c2c1 | nt | nt | nt | nt | 3 | 3
Nc1cc(N)cc(-c2nc3ccccc3o2)c1 | 5 | nt | 3 | 8 | -410 | 11
Cc1cc(NC(=O)c2ccccc2-c2ccccc2C(=O)O)no1 | 12 | 50* | 0 | 8 | 11 | 8
COCCCNC(=S)N1CCN(S(C)(=O)=O)CC1 | -6 | 11 | -5 | -11 | 9 | -7
OCC1OC(n2ccc3c2ncn2ncnc32)C(O)C1O (configuration not stated) | nt | nt | nt | nt | 13 | 82*
COc1ccc(CN2C(=O)C(CC(=O)NCC3CCCCC3)CC(C(=O)N(C(C)C)C(C)C)=C2C)cc1 (configuration not stated) | nt | nt | nt | nt | -4 | -1
N=c1c2c(n(Cc3ccc(Cl)c(Cl)c3)c3c1CCC3)CCCC2 | -8 | 42 | -12 | -5 | 34 | 65*
COc1ccccc1C(=O)Nc1nc2ccccc2s1 | 100* | nt | 97* | 100* | -171 | 91*
CC(=O)Nc1ccc(Cl)cc1-c1ccccc1 | nt | nt | nt | nt | 21 | 6
Cc1nn(-c2ccccc2)c(N2CCCC2)c1/C=N/Nc1ccc(S(N)(=O)=O)cc1[N+](=O)[O-] | -6 | 2 | 1 | -23 | 48* | 12
Cc1ccccc1-c1nnc(SCC(=O)Nc2cccnc2Cl)o1 | 1 | nt | 6 | -11 | 14 | 64*
CCN1CCN(c2ccc(S(=O)(=O)N3CCOCC3)cc2NC(=O)CCC(C)C)CC1 | -2 | nt | 1 | -10 | 8 | -19
CC1Oc2ccccc2C=C1/C=N/NC(=O)c1ccccc1O (configuration not stated) | 10 | 28 | -4 | 4 | -399 | 50*
c1ccc2nc3c(cc2c1)CCCCC3 | -3 | 3 | -7 | -4 | 11 | -18
C[C@@H]1CN([C@@H](C)CO)C(=O)CCCn2cc(nn2)CO[C@H]1CN(C)S(=O)(=O)c1ccccc1F | nt | nt | nt | nt | -18 | 3
CC1(C(=O)O)CCC(C(=O)Nc2ccc(OC(F)(F)Cl)cc2)C1(C)C (configuration not stated) | 3 | nt | -10 | 6 | 6 | 8
Cc1ccc(/C=C/C(=O)Nc2nc3ccccc3[nH]2)cc1 | 18 | 40 | -12 | 4 | -22 | 23
COc1ccc(/C=C/c2ccc3ccccc3[n+]2C)cc1OC | -3 | nt | 1 | -12 | -31 | -2
